Whole data set: some 33,000 sequences, median “e-score” near -0.037, cut for the highest 2% near 0.34. Only a selection was taken, and the highest values are over-represented in it overall.
These sequences were tested against T1, GST-Rok (full length) (Bacillus subtilis subsp. subtilis str. …, UniProt O34857 1-191) (assay: protein binding microarray; Rok is a gene silencer of Bacillus subtilis; high values mean tight binding). Details: protein: recombinant; tags: GST (pTH5325, pDEST15-Magic modified); dsDNA, one strand shown.
T1 sequence: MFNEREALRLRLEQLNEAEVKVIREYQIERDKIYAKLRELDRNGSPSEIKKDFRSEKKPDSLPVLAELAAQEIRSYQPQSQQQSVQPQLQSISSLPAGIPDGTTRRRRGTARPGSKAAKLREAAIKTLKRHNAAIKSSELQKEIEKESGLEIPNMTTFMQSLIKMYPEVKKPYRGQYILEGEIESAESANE
Outline: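 Each has a 25-mer constant primer and a 35-mer variable part from a de Bruijn sequence of order 10, covering every non-palindromic 8-mer at least 32 times (palindromic 16). Preference for each 8-mer is given as a rank-based, unitless enrichment score (E-score). Its range runs from 0.5 (most favored) to −0.5 (most disfavored).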

Row | Sequence | binding signal [E-score]
1 | ATAATATA | 0.453
2 | GCCGCATA | -0.186
3 | CATATTAA | 0.268
4 | AGTACTGC | 0.114
5 | ACGGTCTG | -0.0535
6 | ATTAATCA | 0.232
7 | ATATACAT | 0.302
8 | ACGGCTTA | -0.0338
9 | TATAGATA | 0.384
10 | CAAATATA | 0.345
11 | AAACCTAA | 0.124
12 | ATTTACAC | 0.23
13 | ATATTTAC | 0.379
14 | ATTTACTC | 0.0747
15 | ATAGGTAC | 0.219
16 | AAAGTACA | 0.364
17 | ATGTACCA | 0.342
18 | TAAATAAA | 0.231
19 | AACTAGAC | 0.103
20 | CATGATCC | 0.0194
21 | GTCTACAC | -0.0482
22 | GAATACTA | 0.295
23 | CTATAAAA | 0.23
24 | AGGTAGGC | -0.115
25 | GGATAGAA | 0.171

Row | Sequence | binding signal [E-score]
26 | ATGTAGTC | 0.162
27 | AATTAATA | 0.256
28 | CTCTTCGC | 0.197
29 | AATTATAC | 0.377
30 | CGTACTAC | 0.339
31 | TGGTAAAA | 0.354
32 | ACTATAAC | 0.214
33 | AAAGAATA | 0.138
34 | AACTACGA | 0.292
35 | GCGCTTCA | -0.0884
36 | ATACAATA | 0.359
37 | ACCGGCAA | -0.0643
38 | GACTACTC | 0.132
39 | CTAGAAAC | 0.3
40 | CAAGTACA | 0.165
41 | CATAGAAA | 0.129
42 | TCCGGTAA | 0.0305
43 | CTTTCTTC | -0.0764
44 | GATAGATA | 0.368
45 | AGTATCTG | 0.189
46 | GCTAATTA | 0.325
47 | AACTTCTT | -0.00379
48 | AGGTTTAA | 0.00862
49 | CTACTATA | 0.399
50 | ATAGATTG | 0.316

Row | Sequence | binding signal [E-score]
51 | ATCCTAAG | -0.0403
52 | AGTCTGAC | -0.198
53 | AGCCAAAT | 0.0925
54 | GACTACAA | 0.12
55 | TCTAGAAA | 0.222
56 | CCGAACTC | 0.0171
57 | CAAATGTA | 0.289
58 | ACTACAAC | 0.293
59 | AGATAGAT | 0.386
60 | ATACCATC | 0.198
61 | CATATTTA | 0.324
62 | TAAATACA | 0.333
63 | AGTAGCCA | -0.0245
64 | ACGAGTTG | 0.149
65 | CGACTATA | 0.151
66 | GTCATATA | 0.291
67 | ATATACCA | 0.411
68 | AAATACAT | 0.348
69 | AACTACAT | 0.419
70 | AGAAAGAT | 0.0756
71 | CCAAATGG | -0.148
72 | AATAGAAA | 0.371
73 | GAATTATA | 0.326
74 | AATAGTAA | 0.325
75 | CCTAGTAC | 0.125

Row | Sequence | binding signal [E-score]
76 | CACAAGTA | 0.183
77 | TGATGCAA | -0.0283
78 | ATTACCTA | 0.382
79 | TCTCTGCA | 0.0197
80 | TCCAGTCA | -0.0213
81 | AGAATCTG | -0.0414
82 | ATCTCTAA | 0.0544
83 | AGACTACG | -0.152
84 | AGATGCAA | -0.00215
85 | GCATTTAA | 0.115
86 | ACTATCAC | 0.34
87 | ATAATACA | 0.237
88 | AGATATCA | 0.127
89 | ACTACCAA | 0.305
90 | ATAACCAA | 0.276
91 | ACACAAGC | -0.0939
92 | CCAAGTGG | -0.0692
93 | ATCTATTG | 0.282
94 | ATTTTACA | 0.311
95 | ACGGTTAG | -0.0112
96 | ACTACCAC | 0.347
97 | TGTACTAA | 0.0689
98 | CGATAGAG | -0.134
99 | TATACACA | 0.2
100 | TCGAAGCA | -0.0477

Row | Sequence | binding signal [E-score]
101 | CTGCGCTA | -0.143
102 | CAATATAA | 0.213
103 | ATACGGTG | 0.0458
104 | AAACTATT | 0.458
105 | CGCATCGC | -0.115
106 | ATAAGGAC | -0.2
107 | AGCTGCTC | -0.187
108 | GCTAGTCA | -0.0821
109 | AGGATGAT | -0.0933
110 | GCTAACGA | 0.123
111 | ATATTGTG | 0.172
112 | ATAGCAGA | 0.144
113 | AGAGACAC | 0.0712
114 | GACTACTA | 0.34
115 | ACTACTGA | 0.323
116 | GTAGTTAA | 0.431
117 | AATGTACT | 0.303
118 | CAGTAGAA | 0.391
119 | AATACACA | 0.234
120 | AGTGGTAG | 0.393
121 | ATACTGTA | 0.34
122 | ACCTATTG | 0.182
123 | AACAACTT | 0.174
124 | GATATAGC | 0.0453
125 | TAATATCA | 0.338

Row | Sequence | binding signal [E-score]
126 | CGTAGATA | 0.258
127 | ATTACTGC | 0.138
128 | CAATACGA | 0.00373
129 | TATCTAGA | 0.213
130 | ATTCTACA | 0.42
131 | CAACTAAA | 0.249
132 | GGAGGTGA | -0.124
133 | AGGATTTA | 0.0716
134 | AATATATT | 0.41
135 | GTTATGAA | 0.155
136 | AGTCCCAT | -0.144
137 | AAGTGGTA | 0.348
138 | GTACGATA | 0.252
139 | GAATTCTA | 0.357
140 | CATCATTA | 0.0295
141 | ATTTTAAA | 0.126
142 | AAAGCCGG | -0.147
143 | AGAGACTA | 0.093
144 | ACGTATAA | 0.244
145 | ATTTTTGA | 0.0221
146 | TATTACGA | 0.296
147 | AAGTTGAT | 0.0883
148 | GATCGAAA | -0.0281
149 | ATTGGTAC | 0.289
150 | GCTTTCTA | 0.224

Row | Sequence | binding signal [E-score]
151 | ATACATCA | 0.191
152 | AACTAGGG | -0.00258
153 | AAGTCCCG | -0.14
154 | CATAGCTA | 0.306
155 | AGTATAAA | 0.278
156 | CACCAGTA | -0.00869
157 | ACTATAGT | 0.409
158 | ACGCCAAT | -0.0858
159 | CGATATTA | 0.213
160 | GTATAGAA | 0.329
161 | ACAAAACT | 0.085
162 | ATAGTAGA | 0.346
163 | AGGTTACG | -0.0671
164 | AATGGAGT | 0.0603
165 | AGTAGCTC | 0.0983
166 | AATAACCT | 0.0317
167 | GTATACAA | 0.308
168 | CAGTGGTA | 0.258
169 | TATGTCGA | 0.132
170 | GTACCTGA | 0.102
171 | GTAGAAAC | 0.427
172 | ATTGTTCA | 0.126

From article PMC6212790, “How bacterial xenogeneic silencer rok distinguishes foreign from self DNA in its resident genome”
